From PubChem BioAssay (NCATS)
Results filed as inconclusive are left out. Calls of active or inactive are those of the source. Calls come from the whole dose curve; as a rule, active = well fitted inhibition curve with a large enough effect; inconclusive = small, poorly fitted or top-dose-only effect; inactive = flat fitted curve, though single readings scatter.

Columns and labels:
Assay in all cases: qHTS profiling for inhibitors of Plasmodium falciparum proliferation (AID 504749); note: nearly all actives have a fitted effect of over 60% in size
Settings in all cases: P. falciparum in erythrocytes, SYBR Green DNA, 72 h
DIV17 = test system: DIV17
In short: (§1)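 Fluorescence of SYBR Green-bound parasite DNA, read at 485/535 nm, served as the growth measure. Infected erythrocytes were cultured with compound 72 h; artemisinin (0.29 uM) and DMSO wells defined the normalization range.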

DIV30 = test system: DIV30
In short: as §1

Dd2 = test system: Dd2
In short: as §1

ECU = test system: ECU
In short: as §1

GB4 = test system: GB4
In short: as §1

HB3 = test system: HB3
In short: as §1

ICS = test system: ICS
In short: as §1

N140 = test system: N140
In short: as §1

P93_24 = test system: P93_24
In short: as §1

P94_40 = test system: P94_40
In short: as §1

PAD = test system: PAD
In short: as §1

PC15 = test system: PC15
In short: as §1

PC26 = test system: PC26
In short: as §1

SC27B = test system: SC27B
In short: as §1

TAB109 = test system: TAB109
In short: as §1

TAB113 = test system: TAB113
In short: as §1

TAB165 = test system: TAB165
In short: as §1

W2 = test system: W2
In short: as §1

JCK = test system: JCK
In short: as §1

PC49 = test system: PC49
In short: as §1

Measured: Potency
Potency is the fitted concentration of half-maximal effect.

CC[C@]1(O)CC2CN(CCc3c([nH]c4ccccc34)[C@@](C(=O)OC)(c3cc4c(cc3OC)N(C)[C@H]3[C@@](O)(C(=O)OC)[C@H](OC(C)=O)[C@]5(CC)C=CCN6CC[C@]43[C@@H]65)C2)C1 (stereo partly drawn)
active: DIV17 6750 nM | DIV30 1900 nM | Dd2 178 nM | ECU 2240 nM | GB4 1900 nM | HB3 398 nM | ICS 708 nM | N140 2820 nM | P93_24 1260 nM | P94_40 1000 nM | PAD 4470 nM | PC15 5010 nM | PC26 1690 nM | SC27B 3550 nM | TAB109 1000 nM | TAB113 3980 nM | TAB165 2000 nM | W2 478 nM

CC(=O)O[C@H]1C(=O)[C@@]2(C)[C@H]([C@H](OC(=O)c3ccccc3)[C@]3(O)C[C@H](OC(=O)[C@H](O)[C@@H](NC(=O)c4ccccc4)c4ccccc4)C(C)=C1C3(C)C)[C@]1(OC(C)=O)CO[C@@H]1C[C@@H]2O
active: DIV17 953 nM | DIV30 601 nM | Dd2 126 nM | ECU 891 nM | GB4 338 nM | HB3 1000 nM | ICS 398 nM | JCK 11200 nM | N140 631 nM | P93_24 631 nM | P94_40 355 nM | PAD 708 nM | PC15 1410 nM | PC26 536 nM | PC49 2000 nM | SC27B 1260 nM | TAB109 355 nM | TAB113 1260 nM | TAB165 282 nM | W2 169 nM
